Records with an inconclusive call do not appear. Entries that show only a call come without a potency. Values without a mark were called inactive. The source made the active and inactive calls. The call rests on the fitted dose curve; in most records, active means well fitted inhibition curve with a large enough effect; inconclusive means small, poorly fitted or top-dose-only effect; inactive means flat fitted curve, though single readings scatter.

The target of experiment [1] is Calcium and integrin-binding protein 1 (Homo sapiens) (UniProt Q99828). Briefly: Primary qHTS for Identification of Calcium Integrin Binding Protein 1 (CIB1) Competitor (AID 1508620).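 Further: GST tagged CIB1 binding a fluorescein labelled alphaIIb integrin peptide tracer; top concentration of the series differs between compounds.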 The method in brief:
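Fluorescence polarization competition: CIB1-GST (1 uM final) preincubated with compound 15 min at room temperature, then FITC-labeled alphaIIb peptide (100 nM final) added for another 15 min. Polarization read at Ex 480/Em 540.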

Experiment [2] in a line: Primary qHTS for inhibitors of nuclear receptor binding SET domain protein 2 (NSD2) in an isogenic RCH-ACV NSD2 p.E1099K mutant (9B) (AID 1645876). Further: nearly all actives have a fitted effect of over 70% in size. Further: potency means the concentration at half of the fitted maximal effect. On the technique in general: In qHTS, concentration-response curves come from the screen itself.

Calcium and integrin-binding protein 1 (Homo sapiens), sequence (Q99828 whole entry, looked up): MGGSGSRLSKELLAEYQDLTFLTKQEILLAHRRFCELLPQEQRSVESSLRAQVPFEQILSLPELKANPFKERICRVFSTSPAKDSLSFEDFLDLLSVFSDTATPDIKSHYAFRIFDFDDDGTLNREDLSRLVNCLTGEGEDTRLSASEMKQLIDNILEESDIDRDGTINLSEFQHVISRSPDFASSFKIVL

For `CC(C)C[C@H](CC(=O)NO)C(=O)N[C@H](C(=O)N[C@@H](C)C(=O)NCCN)C(C)(C)C`, the Potency entry in experiment [1] is “inactive”. The activity change, negative = viability loss in experiment [2] is -8.25% [at 9.23 µM].
For the molecule `CC1CCC23COC(=O)C2=CC(O)CC3C1(C)CCC1=CC(O)OC1=O` (stereo not given), the Potency entry in experiment [1] and in experiment [2] was “inactive” in each case.
On to `COC(=O)C1=CO[C@@H](O[C@@H]2O[C@H](CO)[C@@H](O)[C@H](O)[C@H]2O)[C@@H]2C(CO)=CC[C@]12O`, for which the Potency entry in experiment [1] and in experiment [2] was “inactive” in each case.
`CC(=O)OC1CC2(C)C3=CCC4(C)C5C(O)C(O)C(C(C)C)C5(C)CCC4(C)C3CCC2C(C)(C)C1OC1OC(CO)C(O)C(O)C1O` (stereo not given): the Potency entry in experiment [1] and in experiment [2] was “inactive” each time.
Regarding `C/C1=C\[C@H]2OC(=O)[C@@H](C)[C@@H]2CC/C(C(=O)O)=C/CC1`, the Potency result in experiment [1] and in experiment [2] was “inactive” in each case.
For `CC(C)CN(C[C@@H](O)[C@H](Cc1ccccc1)NC(=O)O[C@@H]1CO[C@H]2OCC[C@H]21)S(=O)(=O)c1ccc(N)cc1`, the Potency entry in experiment [1] and in experiment [2] was “inactive” in each case.
For `CCOC(=O)C(CCc1ccccc1)NC1CSC(c2cccs2)CN(CC(=O)O)C1=O` (stereo not given), the Potency entry in experiment [1] and in experiment [2] was “inactive” each time.
As to `CC1CC(O)/C=C/C(O)C(O)CC(=O)Cc2c(Cl)c(O)cc(O)c2C(=O)O1` (stereo not given), the Potency entry in experiment [1] and in experiment [2] was “inactive” in each case.
With `CCN(CC)c1ccc2c(O)c(C=Nc3ccc(CC(=O)O)c(-c4c5c(nc6ccccc46)CCC(C(=O)NN)C5)c3)c(=O)oc2c1` (stereo not given), in experiment [1], the Potency entry was “inactive”. The Potency in experiment [2] is 2900 nM (active).
Regarding `Cc1c(NC(=O)c2cc(C(N)=O)nc3cc(F)ccc23)c(C(F)(F)F)nn1Cc1ccc(C#N)cc1`, the Potency entry in experiment [1] and in experiment [2] was “inactive” throughout.
Consider `CC1(C)CC[C@]2(C(=O)O[C@@H]3O[C@H](CO)[C@@H](O)[C@H](O)[C@H]3O)CC[C@]3(C)C(=CCC4[C@@]5(C)C[C@@H](O)[C@H](O)C(C)(C)C5[C@H](O)C[C@]43C)[C@@H]2[C@@H]1O` (stereo not given in full), for which the Potency result in experiment [1] and in experiment [2] was “inactive” each time.
As for `C[C@@H]1C(=O)O[C@H]2C[C@]34[C@H]5C[C@@H](C(C)(C)C)[C@]36[C@@H](OC(=O)[C@H]6O)O[C@]4(C(=O)O5)[C@]21O`, the Potency entry in experiment [1] and in experiment [2] was “inactive” throughout.
With `OC[C@H]1O[C@@H](O[C@H]2[C@H](OCCc3ccccc3)O[C@H](CO)[C@@H](O)[C@@H]2O)[C@H](O)[C@@H](O)[C@@H]1O`, the Potency entry in experiment [1] and in experiment [2] was “inactive” throughout.
Turning to `C=C1C[C@]23C[C@H]1CC[C@H]2[C@]1(C)CCC[C@@](C)(C(=O)O)[C@H]1[C@@H]3C(=O)O`, the Potency entry in experiment [1] and in experiment [2] was “inactive” each time.
Regarding `O=C1CCC(=O)N(O)CCCCCNC(=O)CCC(=O)N(O)CCOCCNC(=O)CCC(=O)N(O)CCCCCN1`, the Potency result in experiment [1] and in experiment [2] was “inactive” each time.
Regarding `COc1cc2occc2c(O[C@@H]2O[C@H](CO)[C@@H](O)[C@H](O)[C@H]2O)c1CCC(=O)O`, the Potency entry in experiment [1] and in experiment [2] was “inactive” each time.
With `CC(/C=C/C1=CC2=CC(=O)C(C)(O)C(O)C2=CO1)=C\C(C)CCO` (stereo not given), the Potency entry in experiment [1] and in experiment [2] was “inactive” each time.
As for `C=C[C@@](C)(O)CC/C=C(\C)C(=O)O[C@@H]1[C@@H]2O[C@]2(C)[C@H]2[C@H](O[C@@H]3O[C@H](CO)[C@@H](O)[C@H](O)[C@H]3O)OC=C[C@@]12O`, the Potency result in experiment [1] and in experiment [2] was “inactive” each time.
Take `C[C@@H]1O[C@@H](O[C@H]2[C@@H]3C=CO[C@@H](O[C@@H]4O[C@H](CO)[C@@H](O)[C@H](O)[C@H]4O)[C@@H]3[C@@]3(CO)O[C@@H]23)[C@H](OC(=O)/C=C/c2ccc(O)c(O)c2)[C@H](O)[C@H]1O`: the Potency entry in experiment [1] and in experiment [2] was “inactive” each time.
With `C=C1CC2C(C)(CCC(=O)O)C(C(C)(C)O)CCC2(C)C2C(=O)OC(C)(C(=O)OC)C(=O)C12C` (stereo not given), the Potency result in experiment [1] and in experiment [2] was “inactive” in each case.
On to `O=C(/C=C\c1ccc(O)cc1)N[C@@H](Cc1ccc(O)cc1)C(=O)O`, for which the Potency result in experiment [1] and in experiment [2] was “inactive” throughout.
In the case of `COc1ccc([C@@H]2OC[C@H]3[C@@H]2CO[C@@H]3c2ccc(OC3OC(CO)C(O)C(O)C3O)c(OC)c2)cc1OC` (stereo not given in full), the Potency result in experiment [1] and in experiment [2] was “inactive” throughout.
On to `C=C1OC2CC(C(=O)O)C=CC2NC1=O` (stereo not given), for which the Potency entry in experiment [1] and in experiment [2] was “inactive” each time.
As for `COc1c2c(c(C)c3c1C(=O)OC3)O[C@@]1(C)CC(O)C(C(C)(C)O)[C@](C)(CCC(=O)O)[C@H]1C2` (stereo not given in full), the Potency result in experiment [1] and in experiment [2] was “inactive” in each case.
`COC(=O)C1=C2Nc3ccccc3C23CCN2CCCC(C(C)O)(C1)C23` (stereo not given): the Potency entry in experiment [1] and in experiment [2] was “inactive” in each case.
For the molecule `C=C1CCC2C(C)(C(=O)O)CCCC2(C)C1CC/C(=C\CO)CO` (stereo not given), the Potency result in experiment [1] and in experiment [2] was “inactive” throughout.
In the case of `CCn1cc(NC(=S)Nc2cc(Cl)ccc2OC)c(C(N)=O)n1`, the Potency entry in experiment [1] and in experiment [2] was “inactive” in each case.
Consider `CC1CCC2(OC1)OC1CC3C4CC=C5CC(O)CC(O[C@@H]6OC[C@@H](O)[C@H](O)[C@H]6O)C5(C)C4CCC3(C)C1(O)C2C` (stereo not given in full), for which the Potency entry in experiment [1] and in experiment [2] was “inactive” in each case.
Take `COc1ccc(CC2C(=O)NC(C)C(=O)N(C)C3Cc4ccc(cc4)Oc4cc(ccc4OC4OC(CO)C(O)C(O)C4O)CC(C(=O)NC(C)C(=O)NC(C)C(=O)N2C)N(C)C3=O)cc1` (stereo not given): the Potency entry in experiment [1] was “inactive”. Also, in experiment [2], the Potency is 13.8 nM (active).
As to `C=C1C[C@]23C[C@H]1CC[C@H]2[C@@]12CC[C@H](O)[C@@](C)(C(=O)O1)[C@H]2[C@@H]3C(=O)O`, the Potency entry in experiment [1] and in experiment [2] was “inactive” throughout.
